Only some compounds are listed: those with a hit (about 1.4% of all), similar ones and a draw of the others.
PglD inh = PglD (C. jejuni) enzyme inhibition; inhibition, % at 12.5 µM; actives 0.098% (n = 360,000); AID 602405; purified PglD enzyme, DTNB colorimetric CoA detection; in the data active = inhibition above about 16%, passing the limit was not always enough
C2C12 statin = suppressors of simvastatin-induced myotoxicity in C2C12 myotubes; ATP luminescence, 48 h; scaled: DMSO 0, geranylgeraniol control 100; actives 0.78% (n = 330,000); rescue of ATP level, % at 7.49 µM; AID 602340;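 active = mean ATP rescue above about 67%, or every replicate alone reaching that limit, limit read from the data, passing the limit was not always enough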;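 also: myotubes were challenged with 10 µM simvastatin during compound exposure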
ARNT-TACC3 inh = disruptors of human ARNT/TACC3 interaction; actives 0.66% (n = 390,000); AlphaScreen His-ARNT PAS-B/GST-TACC3 binding, luminescence; TACC3 fragment carries E629A point mutation; inhibition, % at 9.99 µM;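 active = mean inhibition of replicates at least 50% and at least half of replicates each reaching 50%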;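 also: 0% = complete ARNT plus TACC3 wells and 100% = ARNT alone without TACC3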
F508del corr = correctors of CFTR F508del function in bronchial epithelial cells | CFBE cells, YFP halide quenching; stimulated with forskolin plus potentiator P3; % fluorescence drop versus neutral controls | AID 720511 | actives 0.36% (n = 350,000) | activity (quench increase), % at 7.58 µM;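 active = mean added fluorescence quench of at least 8% versus neutral control, with both replicates also reaching 8%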;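 also: cells transiently co-express mutant CFTR-F508del with the halide-sensitive YFP; corrector assay measuring rescue of mutant channel to the surface after 24 h compound exposure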
* marks the source's active call; other numbers are inactive results; . = no result shown; + = active, no number; ! = not active in a repeat.

SMILES	PglD inh	C2C12 statin	ARNT-TACC3 inh	F508del corr
C[C@H](CO)N1C[C@H](C)[C@@H](CN(C)Cc2ccncc2)Oc2ccc(NC(=O)Cc3ccccc3)cc2C1=O	-2	-7	1	0
COc1ccc(S(=O)(=O)NCCC(=O)NCc2ccccc2)cc1	8	126*	3	.
Cc1ccccc1S(=O)(=O)N1C[C@H](O)COC[C@H]2O[C@@H](CC(=O)N3CCOCC3)CC[C@@H]21	1	6	1	-1
COc1ccc2[nH]cc(C(=O)CNc3nc(C)cs3)c2c1	-2	125*	-10	.
CCC(C)(NC(=O)CNC(C)=O)C(=O)NC1CCCCC1 (configuration not stated)	-3	112*	-7	.
CCOC(=O)c1ccc(NC(=O)CSc2ccc(-c3cccnc3)nn2)cc1	11	-1	-4	1
Cc1cc(NC(=O)c2ccc(N3C(=O)C4C5C=CC(C5)C4C3=O)cc2)no1 (configuration not stated)	.	.	-6	-1
CN1C(=O)c2cc(NC(=O)Cc3cccs3)ccc2OC[C@H]2O[C@@H](CC(=O)NCc3ccc(-c4ccccc4)cc3)CC[C@H]21	-5	72*	1	-3
CCCn1c(=O)c(Cc2ccccc2)c(O)c2ccccc21	-3	.	-1	.
COc1ccc(C2NC(C(=O)O)Cc3c2[nH]c2ccccc32)cc1OC (configuration not stated)	-6	116*	35	.
O=C(NC[C@H]1[C@H](c2ccccc2)[C@@H](CO)N1Cc1ccccn1)C1CC1	0	-3	12	2
C/C=C/c1cnc2c(c1)C(=O)N([C@H](C)CO)C[C@H](C)[C@@H](CN(C)C(=O)C1CC1)O2	.	-25	.	3
C[C@@H]1CN([C@@H](C)CO)C(=O)c2cccc(NC(=O)C3CCOCC3)c2O[C@H]1CN(C)Cc1ccncc1	-3	-13	-2	-2
O=C(c1cccc(F)c1)N1C[C@@H]2[C@H](c3ccccc31)[C@@H](CO)N2C(=O)Cc1ccccc1	0	-20	0	3
CCC(=O)N(C)C[C@H]1Oc2ncc(/C=C/c3ccccc3)cc2C(=O)N([C@@H](C)CO)C[C@H]1C	0	15	1	-1
Cc1c(Cl)cccc1Nc1nc(N)nc(CN2CCCCCC2)n1	-9	90*	.	.
Cc1noc(C)c1NC(=O)Nc1ccc2c(c1)CC(=O)N([C@H](C)CO)C[C@@H](C)[C@@H](CN(C)Cc1ccccc1)O2	4	1	-8	3
Cc1c(CCC(=O)O)c(=O)oc2cc3occ(-c4ccc(Cl)cc4)c3cc12	-3	3	45*	-3
C[C@H]1CN([C@@H](C)CO)C(=O)c2cc(/C=C/c3ccccc3)cnc2O[C@@H]1CN(C)C	-2	7	-5	1
Cc1ncc(CO)c(/C=N/N=C/c2ccccc2O)c1O	.	.	-5	.
CC(/C=C\c1cccnc1)=C/C(=O)O	-1	116*!	1	.
CC(C)NC(=O)N(C)C[C@@H]1Oc2ccc(N(C)C)cc2CC(=O)N([C@H](C)CO)C[C@H]1C	8	21	48*	1
COC1C(CO)OC(n2c3c(Cl)cccc3c3c4c(c5c6cccc(Cl)c6[nH]c5c32)C(=O)NC4=O)C(O)C1O (configuration not stated)	.	.	-1	9.8*
C[C@H]1CN([C@@H](C)CO)C(=O)Cc2cc(NC(=O)Cc3cn(C)c4ccccc34)ccc2O[C@@H]1CN(C)Cc1ccc(-c2ccccc2)cc1	.	60	.	5
O=C(NC1CCCCC1)N[C@H]1C=C[C@H](CC(=O)N2CCOCC2)O[C@@H]1CO	-2	-1	4	2
SMILES	PglD inh	C2C12 statin	ARNT-TACC3 inh	F508del corr
CC(C)NC(=O)N(C)C[C@@H]1Oc2c(NC(=O)C3CC3)cccc2C(=O)N([C@@H](C)CO)C[C@H]1C	-1	35	-6	-2
CC(=NNC(=O)c1ccncc1)c1ccccc1O	-6	1	61*	7
C[C@@H]1CN([C@@H](C)CO)C(=O)c2cc(C3=CCCC3)cnc2O[C@H]1CN(C)Cc1ccc(C(=O)O)cc1	-1	-19	0	1
O=c1[nH]c2ccc(NC(=S)Nc3ccc(Cl)cc3Cl)cc2[nH]1	0	139*	-1	.
C[C@H]1CN([C@@H](C)CO)C(=O)Cc2cc(NC(=O)Cc3cn(C)c4ccccc34)ccc2O[C@@H]1CN(C)Cc1ccc(Cl)c(Cl)c1	4	142*	.	2
CO[C@@H](CN(C)C(=O)c1ccc2c(c1)OCO2)[C@@H](C)CN([C@H](C)CO)S(=O)(=O)c1ccc(F)cc1	0	9	4	0
CCOC(=O)/C(=N\Nc1cccc(Cl)c1)Sc1nnc(-c2ccc(OC)cc2)n1C	.	.	46*	.
C[C@@H]1CCCCO[C@H](CN(C)Cc2ccc3c(c2)OCO3)[C@@H](C)CN([C@@H](C)CO)C(=O)c2cc(NC(=O)C3CCCCC3)ccc2O1	3	-85	1	1
O=C(Nc1ccc(F)cc1)N1CCCCN2[C@H](C1)[C@H](c1ccc(C#Cc3ccccc3)cc1)[C@@H]2CO	-2	.	-8	-1
O=C(Cc1ccncc1)NCC[C@@H]1CC[C@H](NC(=O)C2CC2)[C@@H](CO)O1	0	1	6	-1
Cc1cc(=O)oc2c3c(cc(OCC(=O)N4CCC[C@H]4C(=O)O)c12)OC(C)(C)CC3	0	0	32*	0
CC(C)NC(=O)N1CC2(C1)[C@H](c1ccccc1)[C@H](CO)N2C(=O)C1CCCC1	.	.	.	1
CC(C)c1cccc(-c2csc(C(O)c3ccco3)n2)c1 (configuration not stated)	-2	5	.	8.9*
Cc1ccc2c(CN3CCN(S(=O)(=O)c4ccc(Cl)cc4)CC3)cc(=O)oc2c1C	5	-33	-4	19*
Cc1cc(N2CCN(c3ccccc3)CC2)n2nnnc2n1	9	149*	-3	.
CC(=NNC(=S)Nc1cccc(Cl)c1)c1ccccn1	.	-70	60*	3
Cn1c(SCC(=O)Nc2nccs2)nnc1-c1ccccn1	-2	10	3	0
ONC(=Nc1ccccc1)C(=Nc1ccccc1)NO	7	86*	-3	.
C[C@H](CO)N1C[C@H](C)[C@H](CN(C)Cc2ccc(Cl)c(Cl)c2)Oc2ccc(NC(=O)c3ccncc3)cc2CC1=O	4	13	.	2
Cc1ccc(-c2ccc(S(=O)(=O)NCC3CCCO3)cc2)cc1 (configuration not stated)	.	.	6	2
COc1ccccc1Nc1ccc2c(O)cc(S(=O)(=O)O)cc2c1	-1	-5	+	0
CCOc1ccc(C(=O)CCNC(Cc2cnc[nH]2)C(=O)O)cc1 (configuration not stated)	0	-12	61*	-1
CCN(C(=S)Nc1cccnc1)c1ccccc1	.	11	1	-3
